# Screening results (PubChem)
# A selection: hits, their analogues and other compounds. The true share with any hit is near 3.2%.
# p53 reactivator – re-activators of mutant p53; H1299 p53-A138V BP100-luciferase reporter, luminescence, 24 h; Potency, µM (highest dose often 92.2 µM), for the others: at the top dose activity change, positive = activation, hits mostly activators; 0.063% of 320,000 active; also: potency is read from the fitted curve at half-maximal effect; % of control where 0% means no effect; nearly all actives have a fitted effect of over 45% in size
#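 H1299 (p53-null), stable ts p53-A138V + BP100-Luc; 1000 cells/well, Opti-MEM/10% FBS; cpd 4 pt, 1:5; 24 h, 37 deg C, 5% CO2; detection reagent 10 min RT; luminescence.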
# Nrf2 block – Nrf2 pathway inhibition; A549 ARE-Fluc reporter, luciferase luminescence, 18-24 h; Potency, µM (highest dose often 46 µM), inactives show top-dose activity change, negative = inhibition, most hits filed as inhibitors; 2.1% of 360,000 active; also: potency is read from the fitted curve at half-maximal effect; % is scaled to controls: 0 for no effect and ±100 for the full control effect; nearly all actives have a fitted effect of over 60% in size
#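 Two sequential reads on A549 ARE_Fluc cells exposed to compound for 18-24 h: a CellTiter-Fluor fluorescence read for viability, then a luciferase luminescence read for Nrf2/ARE activity.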
# A549 tox – kills or reduces viability of A549 cells in Nrf2 counter-screen | 0.16% of 390,000 active | A549 ARE-Fluc cells, CellTiter-Fluor viability, 18-24 h | Potency, µM (top dose mostly 46 µM), for inactives: at the highest dose activity change, negative = cytotoxicity, actives largely listed as inhibitors; also: potency is read from the fitted curve at half-maximal effect; % is scaled to controls: 0 for no effect and ±100 for the full control effect
#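 Cytotoxicity counterscreen: CellTiter-Fluor fluorescence was measured in A549 ARE_Fluc cells after 18-24 h of compound exposure in a concentration series. The subsequent BugLite luminescent read reports ARE-luciferase activity.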
# BRCA1 expr act – increases BRCA1 expression; MCF7-BRCA1-FFLuc reporter, luminescence, 48 h; response scale: scaled: vehicle 0%, 10 µM genistein 100%; Potency, µM (doses to about 46.1 µM), for inactives: at the top dose activation, hits mostly activators; 1.1% of 380,000 active; AID 624202; also: potency is read from the fitted curve at half-maximal effect; nearly all actives have a fitted effect of over 80% in size
#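 Cells: MCF7-BRCA1-FFLuc, 2000/well. Exposure: 48 h, 37 °C, 5% CO2. Read: luminescence, 15 min post-substrate. Controls: genistein 10 microM (maximal activation), DMSO (neutral).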
# Nrf2 activator – Nrf2 pathway activation | AREc32 ARE-luciferase reporter (MCF7-derived line), luminescence, 24 h | Potency, µM (titrated, usually from 46.1 µM), without a hit: at the top dose activation, most hits filed as activators | 0.31% of 410,000 active; also: potency is read from the fitted curve at half-maximal effect; % of control where 0% means no effect; nearly all actives have a fitted effect of over 65% in size
#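 AREc32 cells carrying an ARE-driven firefly luciferase reporter were seeded at 1000 cells/well in OPTI-MEM with 5% FBS, then exposed to compound for 24 hr at 37 deg C. Luminescence was read with Steady-Glo after 30 min at RT.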
# IL2 activator – activates IL-2 in a cell-based reporter assay; AID 652025; IL-2 activation reporter assay, cell-based qHTS; stimulated with anti-CD3/CD4/CD28 beads; in transgenic mouse T cells; activation, % (series mostly up to about 46 µM); 0.065% of 360,000 active; in the data active = activation above about 50%; inconclusive = mostly about 30% to 49%; also: 0% is about no effect
#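 Unstimulated transgenic mouse T cells preincubated 60 min with compound, then stimulated with anti-CD3/anti-CD4-coated beads plus anti-CD28 for 18 h at 37 degrees C. IL-2 response read as EGFP and DsRed fluorescence by plate cytometry.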
# Starred values were filed as active, the others as inactive; ? = inconclusive; · = no result given; [ ] = dose if it differs, or a comment. Unless noted, calls follow the shape of the dose curve; as a rule, active = well fitted curve in the direction sought with a large enough effect; inconclusive = small, poorly fitted or top-dose-only effect, or another doubt; inactive = no such curve, though single readings can be large; an effect the other way counts as inactive or inconclusive.
SMILES,p53 reactivator,Nrf2 block,A549 tox,BRCA1 expr act,Nrf2 activator,IL2 activator
Cc1cc2c(s1)c1cnn(CC(=O)N3CCOCC3)c(=O)c1n2C,·,4%,11%,14%,·,·
Cc1cc(=O)oc2cc(OCC(=O)Nc3nnc(C(C)C)s3)ccc12,3%,-13%,-14%,-25%,0%,60*
CN(C)/C=C/C(=O)c1ccc(F)cc1,9%,-21%,-1%,8%,8%,-2
Cc1ccc(NCc2cccn2-c2nnc(N3CCCCCC3)s2)cc1,·,?,6%,10%,7%,·
c1csc(-c2ccc3ccccc3n2)c1,17%,?,0%,7.1µM*,18µM*,1
CCOc1ccc(C(=O)Nc2ccc(NC(=O)c3ccco3)c(Cl)c2)cc1Br,-3%,?,?,11%,0%,0
CC1CCN(S(=O)(=O)c2ccc3c(ccc(=O)n3CC(=O)NCc3ccccc3)c2)CC1,·,·,0%,·,2%,·
CCOc1cc(C2Nc3ccccc3C(=O)N2c2ccccc2)ccc1O (centres undefined),20%,11%,0%,97%,0%,-2
O=C(C[C@H]1C[C@H](C(=O)N2CCOCC2)[C@@]2(CCC3CCCC3)c3[nH]c4cc(-c5ccco5)ccc4c3CCN2C1=O)NCc1cccc(C(F)(F)F)c1,5%,?,-30%,-70%,0%,1
CCCSc1ncc(Cl)c(C(=O)N(Cc2ccc(Cl)cc2)Cc2ccco2)n1,·,21µM*,-5%,·,5%,·
O=C1CSC(=S)N1Cc1cccnc1,-25%,8%,?,-78%,8.9µM*,0
CCc1cccc(NC(=O)CSc2ncc3c(n2)-c2ccccc2N(Cc2ccccc2C)S3(=O)=O)c1,·,?,9%,·,5%,·
CC(=O)c1cccc(-n2nnnc2SCC(=O)Nc2ccccc2N2CCCCC2)c1,-6%,23µM*,-15%,-62%,3%,0
Cc1nc2cc(NS(=O)(=O)c3cccc4cccnc34)ccc2s1,0%,26µM*,1%,-37%,1%,-1
CCc1ccc(NS(=O)(=O)c2ccc3oc(=O)c4ncn(CC)c4c3c2)cc1,·,-3%,2%,·,0%,·
COc1cc(-c2nnc(COc3ccc4cc(Br)ccc4c3)o2)cc(OC)c1OC,2%,3%,1%,-2%[1.84 µM],0%,0
Cc1ccc(NC(=O)CCC(=O)c2ccc(F)cc2)cc1Cl,-1%,8%,-1%,3%,0%,1
C=CCn1c(SCc2csc(C)n2)nc2sc3c(c2c1=O)CCCC3,2%,26µM*,-14%,-41%,0%,-1
CSc1ccccc1NC(=O)c1cc2c(=O)n3ccccc3nc2s1,10%,-1%,0%,-24%,0%,2
COc1cc(C)c(Br)cc1S(=O)(=O)NCc1cccs1,-5%,-17%,1%,-7%,0%,-3
COc1ccc2c(c1)c1c(c(=O)n(Cc3ccccc3)c(=O)n1Cc1cc(C)ccc1C)n2C,·,?,-3%,-11%,0%,·
CCCc1ccc(C(=O)/C=C/N(C)C)cc1,9%,?,0%,13µM*,0%,-2
CC(C)(C)OC(=O)NCCCCCNC(=O)c1nc[nH]c1C(=O)NCC(=O)OCc1ccccc1,1%,-28%,-26%,12%,-1%,-1
CC1=C(c2ccc(C)c(C)c2)S(=O)(=O)N=C1N1CCC(C(=O)NCCc2ccco2)CC1,·,23%,0%,·,9%,·
COc1ccc(C2Oc3ccccc3C(=O)N2Cc2ccccc2)cc1COc1ccc(NC(C)=O)cc1 (centres undefined),·,?,-10%,·,·,·
SMILES,p53 reactivator,Nrf2 block,A549 tox,BRCA1 expr act,Nrf2 activator,IL2 activator
CC(=O)Nc1cccc(OCc2cccc(C3Nc4ccccc4C(=O)N3Cc3ccco3)c2)c1 (centres undefined),·,?,-15%,·,·,·
CCOc1cc(/C=N\NC(=O)c2ccc(NC(=O)CC)cc2)ccc1OC(=O)c1ccccc1,-2%,-19%,-27%,-38%,0%,1
COC(=O)CN1C(=O)S/C(=C/c2cc(C)n(C)c2C)C1=O,11%,20%,?,13µM*,3%,-2
CC(C)(C)C(=O)Nc1nnc(SCc2cccc(F)c2)s1,?,29%,-3%,14µM*,6%,1
CCN(CC)S(=O)(=O)c1cccc(NC(=O)CNc2cccc(S(=O)(=O)N3CCCC3)c2)c1,-5%,26µM*,?,-47%,0%,-5
COc1ccc(CNC(=O)Cc2c(C)c3ccc(O)cc3oc2=O)cc1,·,-10%,9%,·,0%,·
Cc1c(C(=O)N2CCC(C)CC2)sc2ncnc(N(C)c3ccccc3)c12,-10%,18µM*,-9%,-12%,0%,-3
Nc1nccc(SCc2ccc(Cl)cc2Cl)n1,·,-5%,2%,-3%,3%,1
COc1ccc(Cc2nc3ccc(C(=O)NCc4cc(C)no4)cc3o2)cc1,?,?,1%,?,3%,-3
COc1ccc(S(=O)(=O)NCC(c2ccco2)S(=O)(=O)c2cccs2)cc1C (centres undefined),·,·,1%,·,7%,·
COc1ccc2cc3cc(C(=O)NCCN4CCN(c5ccccc5F)CC4)oc3nc2c1,-3%,18µM*,?,-96%,0%,3
N#CC1=C(N)Oc2c(ccc3ccccc23)C1c1cccs1 (centres undefined),25%,?,?,-37%,2.8µM*,-2
COc1ccc2cc3cc(C(=O)NCc4ccco4)oc3nc2c1,4%,5.2µM*,-25%,3%,4%,-4
O=C(Nc1ccccc1N1CCCCC1)c1ccc(F)cc1,11%,-5%,0%,-17%,0%,-3
COc1cc(/C=C2\SC(=O)N(Cc3ccc(Cl)cc3)C2=O)cc([N+](=O)[O-])c1O,2%,15µM*,15µM*,-75%,0%,1
O=c1[nH][nH]cc1C=Nc1cc(Cl)ccc1O,5%,?,-1%,3%,13µM*,0
CCCOc1ccc(C(=O)Nc2ccccc2[N+](=O)[O-])cc1,·,?,-19%,3.2µM*,11%,2
COc1ccc(/C=N/N2CCOCC2)cc1OCc1ccccc1,-2%,4%,-7%,-32%,2%,1
COc1ccc(C2NC(=O)NC(c3ccccc3)=C2c2nc3ccccc3s2)cc1 (centres undefined),-10%,?,?,-54%,0%,1
O=C(c1ccc(OC(F)(F)F)cc1)c1ncc[nH]1,8%,?,5%,?,12%,0
